Results filed as inconclusive are left out. For some assays here: Entries with a potency or affinity are not part of this list. Calls of active or inactive are those of the source.
Legend:
[1] = Ebola virus entry assay, green fluorescence channel
[2] = Ebola virus entry assay, blue channel fluorescence
[3] = Ebola virus entry assay, green fluorescence channel; remark: listed apart in the source
[4] = Ebola virus entry assay, ratio channel readout
[5] = Ebola virus entry assay, blue channel fluorescence; remark: listed apart in the source
[6] = Ebola virus entry assay, green channel fluorescence
[7] = Ebola virus entry assay, blue channel fluorescence; remark: listed apart in the source
[8] = Ebola virus entry assay, reporter ratio channel
[9] = Ebola virus entry assay, blue channel (ratio component)
[10] = qHTS Assay for Identifying Gametocytocidal Compounds (AID 743244; active = well fitted curve in the direction sought with a large enough effect;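 note: % is set by controls: 0 for no effect and ±100 for the full control effect; actives lower the fluorescent signal which means gametocytes are killed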); settings: P. falciparum 3D7 stage III-V gametocytes, alamarBlue, 72 h; max response: stronger effect = lower value
Summary of the method: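 In this qHTS viability screen, late-stage 3D7 gametocytes are incubated with compound for 72 h, then with alamarBlue for 24 h; reduced resorufin fluorescence marks killing.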

[11] = Ebola virus entry assay, ratio channel
[12] = qHTS profiling of the MIPE4 collection as inhibitors of Plasmodium falciparum (3D7) proliferation (AID 743344);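 note: scaled between DMSO vehicle wells and 0.29 µM artemisinin as full inhibition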; settings: P. falciparum 3D7 in erythrocytes, SYBR Green DNA fluorescence, 72 h; at 28.5 µM (top of the series) unless noted
Summary of the method: (§1)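 Parasite DNA was quantified by SYBR Green I fluorescence (ex 485, em 535 nm) after overnight lysis in saponin/Triton buffer at room temperature. Cultures at 0.3% parasitemia and 2.5% hematocrit were first exposed to compound for 72 h at 37 C; signals were normalised to artemisinin (0.29 uM) and vehicle wells.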

[13] = qHTS profiling of the MIPE4 collection as inhibitors of Plasmodium falciparum (DD2) proliferation (AID 743345); settings: P. falciparum Dd2 in erythrocytes, SYBR Green DNA, 72 h; at 28.5 µM (top of the series) unless noted
Summary of the method: as §1

[14] = qHTS profiling of the MIPE4 collection as inhibitors of Plasmodium falciparum (DD2) proliferation (Rep 2) (AID 743346); settings: P. falciparum Dd2 in erythrocytes, SYBR Green DNA, 72 h; at 28.5 µM (top of the series) unless noted
Summary of the method: as §1

[15] = qHTS profiling of the MIPE4 collection as inhibitors of Plasmodium falciparum (HB3) proliferation (AID 743347);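 note: plate controls were DMSO vehicle wells for no effect and artemisinin wells for full effect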; settings: P. falciparum HB3 in erythrocytes, SYBR Green DNA, 72 h; at 28.5 µM (top of the series) unless noted
Summary of the method: as §1

[16] = AC50: Channel type: primary unless noted, outcome: Channel type: primary unless noted
Throughout, for efficacy: 0% is about no effect.

CC[C@@]1(c2ccccc2)NC(=O)N(C)C1=O
inactive: efficacy [1] -26.5% | outcome [2] | outcome [3] | outcome [4] | outcome [5] | outcome [6] | outcome [7] | outcome [8, 16] | outcome [9]

C=C1CC[C@@]2(O)[C@H]3Cc4ccc(O)c5c4[C@@]2(CCN3CC2CC2)[C@H]1O5
inactive: max response [10] 7.59% | efficacy [1] 46.6% | outcome [2] | outcome [3] | outcome [4] | outcome [11] | outcome [6] | outcome [7] | outcome [8, 16] | outcome [9]

CN1CCN(C(=O)O[C@H]2c3nccnc3C(=O)N2c2ccc(Cl)cn2)CC1
95.4%: parasite growth, % of DMSO control [12]
97.2%: growth, % of control [15]
98.2%: parasite growth remaining, % of DMSO control (lower = more inhibition) [13]
inactive: max response [10] -4.73% | efficacy [1] 27.7% | outcome [2] | outcome [3] | outcome [4] | outcome [5] | outcome [6] | outcome [7] | outcome [8, 16] | outcome [9]
86.8%: parasite growth, % of control (lower = inhibition) [14]

Nc1nc2c(ncn2COCCO)c(=O)[nH]1
inactive: efficacy [1] -5.83% | outcome [2] | outcome [3] | outcome [4] | outcome [11] | outcome [6] | outcome [7] | outcome [8, 16] | outcome [9]

CN1C(CCl)Nc2cc(Cl)c(S(N)(=O)=O)cc2S1(=O)=O (stereo unspecified)
inactive: efficacy [1] -11.6% | outcome [2] | outcome [3] | outcome [4] | outcome [11] | outcome [6] | outcome [7] | outcome [8, 16] | outcome [9]

CC(C)(C#N)c1cc(Cn2cncn2)cc(C(C)(C)C#N)c1
inactive: efficacy [1] 15% | outcome [2] | outcome [3] | outcome [4] | outcome [11] | outcome [6] | outcome [7] | outcome [8, 16] | outcome [9]

O=C(O)c1ccc(-n2nc(-c3ccccc3O)nc2-c2ccccc2O)cc1
inactive: efficacy [1] 48% | outcome [2] | outcome [3] | outcome [4] | outcome [5] | outcome [7] | outcome [8, 16]

C[C@]12CC[C@@H]3c4ccc(O)cc4C[C@@H](CCCCCCCCCS(=O)CCCC(F)(F)C(F)(F)F)[C@H]3[C@@H]1CC[C@@H]2O (stereo partly specified)
inactive: efficacy [1] 40.4% | outcome [2] | outcome [3] | outcome [4] | outcome [11] | outcome ([8]; Channel type: confirmation) | outcome ([8]; Channel type: primary) | outcome [9]

CC(C)c1c(C(=O)Nc2ccccc2)c(-c2ccccc2)c(-c2ccc(F)cc2)n1CC[C@@H](O)C[C@@H](O)CC(=O)O
inactive: efficacy [1] 32.2% | outcome [2] | outcome [3] | outcome [4] | outcome [11] | outcome [6] | outcome [8, 16] | outcome [9]

CN(N=O)C(=O)N[C@@H]1[C@@H](O)[C@H](O)[C@@H](CO)O[C@@H]1O
inactive: efficacy [1] -17.3% | outcome [2] | outcome [3] | outcome [4] | outcome [11] | outcome [6] | outcome [7] | outcome [8, 16] | outcome [9]

CC(C)C1CCC(C(=O)N[C@H](Cc2ccccc2)C(=O)O)CC1 (stereo partly specified)
inactive: efficacy [1] -31.7% | outcome [2] | outcome [3] | outcome [4] | outcome [11] | outcome [6] | outcome [7] | outcome [8, 16] | outcome [9]

Cc1ccnc2c1NC(=O)c1cccnc1N2C1CC1
83.7%: parasite growth, % of control (lower = inhibition) [14]
112%: parasite growth remaining, % of DMSO control (lower = more inhibition) [13]
inactive: efficacy [1] 25.7% | outcome [2] | outcome [3] | outcome [4] | outcome [5] | outcome [6] | outcome [7] | outcome [8, 16] | outcome [9]
358%: parasite growth, % of DMSO control [12]
600%: growth, % of control [15]

CC(=O)Nc1nnc(S(N)(=O)=O)s1
inactive: efficacy [1] -19.1% | outcome [2] | outcome [3] | outcome [4] | outcome [5] | outcome [7] | outcome [8, 16] | outcome [9]

Cc1c(OCC(F)(F)F)ccnc1CS(=O)c1nc2ccccc2[nH]1 (stereo unspecified)
56.6%: parasite growth, % of DMSO control [12]
83.1%: parasite growth remaining, % of DMSO control (lower = more inhibition) [13]
42.1%: parasite growth, % of control (lower = inhibition) [14]
50.8%: growth, % of control [15]
inactive: max response [10] 1.82% | efficacy [1] 18.5% | outcome [2] | outcome [3] | outcome [4] | outcome [5] | outcome [6] | outcome [7] | outcome [8, 16] | outcome [9]

CO/N=C1\CN(c2nc3c(cc2F)c(=O)c(C(=O)O)cn3C2CC2)CC1CN (stereo unspecified)
inactive: efficacy [1] -13.2% | outcome [2] | outcome [3] | outcome [4] | outcome [11] | outcome [6] | outcome [7] | outcome [8, 16] | outcome [9]

O=C(O)C1(C(=O)O)CCC1.[NH2-].[NH2-].[Pt+2]
inactive: efficacy [1] -21.2% | outcome [2] | outcome [3] | outcome [4] | outcome [6] | outcome [7] | outcome [8, 16]

CCC(C(N)=O)N1CCCC1=O (stereo unspecified)
inactive: max response [10] -7.9% | efficacy [1] -12.2% | outcome [2] | outcome [3] | outcome [4] | outcome [11] | outcome [6] | outcome [7] | outcome [8, 16] | outcome [9]

CN(C)[C@@H]1C(=O)C(C(N)=O)=C(O)[C@@]2(O)C(=O)C3=C(O)c4c(O)cccc4[C@@](C)(O)[C@H]3C[C@@H]12
inactive: max response [10] 8.32% | efficacy [1] 106% | outcome [2] | outcome [3] | outcome [4] | outcome [11] | outcome [7]
28.7%: parasite growth, % of DMSO control [12]
30.2%: parasite growth, % of control (lower = inhibition) [14]
39.9%: parasite growth remaining, % of DMSO control (lower = more inhibition) [13]
active: AC50 [8, 16] 31.6 µM
32.8%: growth, % of control [15]

CN1C(=O)CC(C)(c2ccccc2)C1=O (stereo unspecified)
inactive: efficacy [1] -45.4% | outcome [2] | outcome [3] | outcome [4] | outcome [5] | outcome [7] | outcome [8, 16] | outcome [9]

CCOC(=O)[C@H](CCc1ccccc1)N[C@@H](C)C(=O)N1Cc2cc(OC)c(OC)cc2C[C@H]1C(=O)O
inactive: efficacy [1] 30.5% | outcome [2] | outcome [3] | outcome [4] | outcome [11] | outcome [6] | outcome [7] | outcome [8, 16] | outcome [9]
